PubChem BioAssay AID623911 (Vanderbilt High Throughput Screening Facility, 2012)
The campaign covered roughly 2,100 compounds. About 770 (37%) were called active.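 Rule for the calls: active = by-eye trace score of 1 for enhancers or -1 for inhibitors, so actives lie on both sides (some results past the limit were not filed as active); inactive = score 0, or 3 fluorescent, or 4 baseline rise.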 The list shows a part of the results.

Target: G protein-activated inward rectifier potassium channel 2 (Homo sapiens) + G protein-activated inward rectifier potassium channel 1 (Homo sapiens) (UniProt P48051+P48549)
Sequence (P48051 whole entry, looked up): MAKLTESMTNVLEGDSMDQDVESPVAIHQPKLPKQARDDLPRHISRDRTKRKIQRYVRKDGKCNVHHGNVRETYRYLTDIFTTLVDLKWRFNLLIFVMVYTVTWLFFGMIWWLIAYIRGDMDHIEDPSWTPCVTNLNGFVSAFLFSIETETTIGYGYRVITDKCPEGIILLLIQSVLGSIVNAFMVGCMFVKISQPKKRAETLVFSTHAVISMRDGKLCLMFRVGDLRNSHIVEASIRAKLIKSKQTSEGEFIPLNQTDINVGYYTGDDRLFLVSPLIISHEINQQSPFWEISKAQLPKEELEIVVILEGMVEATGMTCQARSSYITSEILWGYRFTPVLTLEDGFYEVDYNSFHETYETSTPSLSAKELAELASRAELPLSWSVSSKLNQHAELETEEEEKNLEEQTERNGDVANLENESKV
Sequence (P48549 whole entry, looked up): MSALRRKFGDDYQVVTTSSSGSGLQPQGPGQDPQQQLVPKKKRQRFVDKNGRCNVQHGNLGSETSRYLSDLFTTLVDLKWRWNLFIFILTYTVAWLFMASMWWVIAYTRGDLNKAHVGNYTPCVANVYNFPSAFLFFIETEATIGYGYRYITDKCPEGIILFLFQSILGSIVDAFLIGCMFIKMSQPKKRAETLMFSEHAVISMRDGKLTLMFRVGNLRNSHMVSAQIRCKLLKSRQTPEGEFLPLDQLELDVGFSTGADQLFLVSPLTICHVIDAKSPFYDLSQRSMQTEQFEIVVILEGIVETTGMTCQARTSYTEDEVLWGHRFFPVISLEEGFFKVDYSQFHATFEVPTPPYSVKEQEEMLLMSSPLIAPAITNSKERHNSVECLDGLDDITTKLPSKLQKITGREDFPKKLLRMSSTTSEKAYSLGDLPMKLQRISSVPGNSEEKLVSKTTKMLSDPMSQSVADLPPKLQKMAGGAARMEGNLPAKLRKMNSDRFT
Test: GIRK1/2 thallium flux modulators, retest, confirmation, cell-based, HEK293 rmGlu8/hGIRK1/2, FluoZin-2 (AID 623911)
Settings: HEK293 rmGlu8/hGIRK1/2, thallium flux FluoZin-2; actives lie on both sides; glutamate co-added at its EC20 level

Row | SMILES | manual score
1 | Oc1oc(-c2cccc3ccccc23)nc1/C=N/c1nccs1 | 0 (inactive)
2 | O=C(/C=C/c1cccs1)NC(=S)NNC(=O)Cc1cccs1 | 0 (inactive)
3 | CCc1nc(SCc2ccc(F)cc2)[nH]c(=O)c1C#N | 3 (inactive)
4 | CC(C)OC(=O)/C(=C/c1cccnc1)NC(=O)c1ccccc1 | 0 (inactive)
5 | CC(C)n1c(NCc2c[nH]c3ccccc23)nc2ccccc21 | -1 (active)
6 | O=C(N/C(=N\O)c1ccccc1)Nc1ccc(Cl)cc1 | 0 (inactive)
7 | CC(C)(C)C(=O)/C=c1\[nH]c(=O)/c(=C\c2ccc(F)cc2)s1 | 0 (inactive)
8 | Cc1ccccc1N=Nc1c(C)[nH]n(C(N)=S)c1=O | 1 (active)
9 | CC(O)c1nc2ccccc2n1C1CCCCC1 (centres undefined) | 0 (inactive)
10 | O=C(NC(=S)Nc1cc([N+](=O)[O-])ccc1Cl)c1ccccc1 | 0 (inactive)
11 | CCN(CC(=O)c1c(N)n(C)c(=O)n(C)c1=O)c1cccc2ccccc12 | 0 (inactive)
12 | COc1ccc(NC(=O)Nc2ccccc2C(=O)N2CCCC2)cc1 | 1 (active)
13 | COc1ccc(N2CCCn3c2nc2c3c(=O)n(Cc3ccccc3F)c(=O)n2C)c(OC)c1 | -1 (active)
14 | CSc1nc(N2CCOCC2)c2c(c1C#N)CC(C)(C)OC2 | -0.5 (inactive)
15 | CCN(c1ccc2c(c1)OCO2)S(=O)(=O)c1cc(Br)cc2c1N(C(=O)C1CC1)CC2 | -1 (active)
16 | CCOc1[nH]n(-c2ccc(Cl)cc2)c(=O)c1C=Nc1ccc(Cl)cc1 | 0 (inactive)
17 | Fc1ccc(CSc2nc3ccccc3[nH]2)c2ccccc12 | 1 (active)
18 | CCN1CCN(C(=O)c2ccc3c(=O)n(C4CCCC4)c(=S)[nH]c3c2)CC1 | 0 (inactive)
19 | O=C(Nc1nnc(-c2ccc(Cl)cc2)o1)C1=COCCO1 | 0 (inactive)
20 | COc1ccc(Nc2nc(N)nc(CSc3nnc(C)s3)n2)cc1 | 0 (inactive)
21 | O=C(Oc1c(Cl)cc(Cl)c2cccnc12)c1ccco1 | 1 (active)
22 | COC(=O)c1cc(NC(=O)c2ccoc2C)cc(C(=O)OC)c1 | 0 (inactive)
23 | C=CCNC(=S)Nc1sc2c(c1C(=O)OCC)CC(C(C)C)OC2 (centres undefined) | 1 (active)

Row | SMILES | manual score
24 | CC(C)Oc1cccc(C(=O)NC(=S)N2CCN(c3ccc(C(F)(F)F)cc3[N+](=O)[O-])CC2)c1 | 1 (active)
25 | O=C(CN1C(=O)c2ccccc2C1=O)Nc1sc2c(c1C(=O)NCC1CCCO1)CCC2 (centres undefined) | 0 (inactive)
26 | COC(=O)Nc1nc(C)c(C(=O)N(C)C)s1 | 0 (inactive)
27 | Oc1cccc(Nc2nc(NCC3CCCO3)c3ccccc3n2)c1 (centres undefined) | -1 (active)
28 | O=C(CN1CCN(Cc2ccccc2)CC1)Nc1cccc(C(F)(F)F)c1 | 0 (inactive)
29 | CCCCn1c(-c2csc3c2CCC(C)C3)n[nH]c1=S (centres undefined) | 0 (inactive)
30 | O=C(NNC(=O)c1cccs1)Nc1cccc(Cl)c1 | 1 (active)
31 | CCc1c(C)c(C#N)c2nc3ccccc3n2c1NCc1ccco1 | -1 (active)
32 | O=C(Nc1ccc(F)c(F)c1)NC1CCCCC1 | 1 (active)
33 | Cc1nccn1CCc1nc(N)nc(N)n1 | 0 (inactive)
34 | Cc1ccccc1-n1c(SCc2ccccn2)nc2n[nH]c(C)c2c1=N | 0 (inactive)
35 | CC(C)Sc1nc2c(c(=O)[nH]1)C(c1cccs1)C1=C(CC(C)(C)CC1=O)N2 (centres undefined) | -1 (active)
36 | S=c1[nH]nc(CSc2nc3ccccc3s2)n1C1CCCCC1 | 0 (inactive)
37 | CCCCn1c(=O)[nH]c2nc3cc(N)ccc3nc2c1=O | 3 (inactive)
38 | Cc1ccc(OCC(=O)NNC(=O)C(=O)NC(C)(C)C)cc1 | 1 (active)
39 | CNC(=S)N/N=C(\C)c1ccc(Cl)s1 | 1 (active)
40 | CC(/C=N/n1c(-c2ccco2)n[nH]c1=S)=C\c1ccccc1 | 0 (inactive)
41 | COCCn1nnnc1C(c1ccccc1)N1CCN(c2ccccc2)CC1 (centres undefined) | 0 (inactive)
42 | S=c1[nH]c2cc(Cl)ccc2s1 | 1 (active)
43 | O=C(Nc1nnc(-c2cccs2)o1)c1cccc(F)c1 | 1 (active)
44 | COc1ccccc1-c1ccc(NC2CCCC2)nn1 | 0 (inactive)
45 | CCCCn1c(=O)nc2n(-c3ccccc3)c3ccccc3cc-2c1=O | 0 (inactive)
46 | COc1ccc2nc(NC(=S)N(C)C)sc2c1 | 1 (active)

Row | SMILES | manual score
47 | COc1ccc(-c2c(S(=O)(=O)c3ccccc3)cnn2-c2ccccc2)cc1 | -1 (active)
48 | CC1CSc2ccccc2NC1=S (centres undefined) | 0 (inactive)
49 | COC(=O)c1ccccc1NC(=S)NC(NC(=O)c1ccco1)C(Cl)(Cl)Cl (centres undefined) | 0 (inactive)
50 | CC(C)c1ccc(-n2cccc2/C=C2/C(=N)N3C=CSC3=NC2=O)cc1 | 0 (inactive)
51 | COC(=O)c1sc(NC(=S)NC(=O)c2cccc(C)c2)nc1C | 0 (inactive)
52 | CCOc1ccc(C2=NNC(c3cccs3)=Nc3ccc(OC)cc32)cc1 | 0 (inactive)
53 | O=C1CN(C(=O)CSc2nc3cc(Cl)ccc3c(=O)n2Cc2ccccc2)c2ccccc2N1 | 1 (active)
54 | CC(C)(C)S(=O)(=O)c1ccc(S(=O)(=O)C(C)(C)C)s1 | 0 (inactive)
55 | CCOC(=O)c1ccccc1Nc1cn(C(C)=O)c2ccccc12 | -0.5 (inactive)
56 | O=C(Cc1ccccc1)Nc1nc(=O)c2ccccc2s1 | 0 (inactive)
57 | O=S(=O)(Nc1nc(-c2sccc2Cl)cs1)c1cc(Cl)ccc1Cl | 0 (inactive)
58 | O=C(NC(=S)Nc1ccc(N2CCCCC2)cc1)c1ccco1 | 1 (active)
59 | Cc1ccc(-c2cc(-c3cccs3)[nH]n2)c(O)c1 | 0 (inactive)
60 | COc1cccc(/C=N/n2c(-c3cccs3)n[nH]c2=S)c1 | 1 (active)
61 | S=C(NCc1ccco1)N/N=C/c1ccc(Cl)cc1 | 0 (inactive)
62 | CCCN(CCC)CCCNC(=O)c1cc2c(=O)n(C)c3ccccc3c2n1C | -1 (active)
63 | CCN(CC)C(=O)CSc1nnc(NC(=O)CCc2ccccc2)s1 | 0 (inactive)
64 | COc1cccc(NC(=O)C(Sc2nc3ccccc3c(=O)n2CC(C)C)c2ccccc2)c1 (centres undefined) | 0 (inactive)
65 | CCc1ccc(Nc2nc3ccccc3c(=O)s2)cc1 | 1 (active)
66 | CCCOc1ccc(NCC(=O)Nc2ccc(C)cc2C)cc1 | 0 (inactive)
67 | COc1ccc(NC(=O)Nc2cc(C)ccc2OC)cc1 | 1 (active)
68 | CC1CC2=C(CC1/C=N/NC(N)=S)C(C)(C)CCC2 (centres undefined) | 0 (inactive)
69 | COc1ccc(-c2nnc(Nc3nc4c(OC)cccc4s3)o2)cc1 | 1 (active)

Row | SMILES | manual score
70 | CCc1ccc(-c2nc(CN3CCC(C(=O)NCc4ccco4)CC3)c(C)o2)cc1 | -1 (active)
71 | CS(=O)(=O)N(CC(=O)NCc1ccco1)c1ccc(Cl)c(C(F)(F)F)c1 | 0 (inactive)
72 | C/C(CC(=O)NC(C)C)=N\NC(=O)COc1cc(C)c(Br)cc1Br | 1 (active)
73 | Cc1ccccc1NC(=S)NC(=O)c1cc(-c2ccccc2)nc2ccccc12 | 0 (inactive)
74 | S=C(NCc1ccco1)Nc1ccc(Cl)c(Cl)c1 | 1 (active)
75 | COc1ccccc1C1=Nn2c(nnc2C2CCCCC2)SC1 | -1 (active)
76 | CSc1cccc(NC(=O)CN(c2ccc(C)cc2C)S(C)(=O)=O)c1 | 1 (active)
77 | O=C(NC(=S)Nc1ccccc1N1CCCC1)c1ccc(-c2cccc([N+](=O)[O-])c2)o1 | 0 (inactive)
78 | CCCn1c(SC(C(=O)Nc2cc(C)ccc2OC)c2ccccc2)nc2ccccc2c1=O (centres undefined) | 0 (inactive)
79 | CCN(CC)c1ccc(/C=C2/C(=O)c3ccc(C(=O)O)cc3C2=O)cc1 | 3 (inactive)
80 | O=C(CN1C(=O)/C(=C/c2ccccc2F)Oc2ccccc21)N1CCN(c2ccccn2)CC1 | 0 (inactive)
81 | CCC1c2ccc(C)n2CCN1C(=O)Nc1ccccc1C(=O)OC (centres undefined) | 0 (inactive)
82 | O=C(CSc1nc2ccccc2[nH]1)NC1CCCc2ccccc21 (centres undefined) | 0 (inactive)
83 | Cc1ccc2nc(NC(=S)NC(=O)c3cccs3)sc2c1 | 0 (inactive)
84 | CCn1c(SCc2ccc(Cl)cc2)nnc1-c1ccccc1 | 0 (inactive)
85 | CCCc1ccc(C(=O)N2CCN(c3ccccc3OCC)CC2)cc1 | -1 (active)
86 | Cc1ccc(-n2nnnc2-c2nc3ccccc3s2)cc1 | 0 (inactive)
87 | COc1ccc(NC(=O)Nc2ccccc2OC)cc1 | 0 (inactive)
88 | CCC(=O)N1c2ccc(C)cc2C2=NNC(=S)NC21O (centres undefined) | 0 (inactive)
89 | CC1CC(C)CN(C(=S)Nc2ccc(SC(F)F)cc2)C1 (centres undefined) | 1 (active)
90 | COc1cccc(NC(=O)CSc2nc(N)cc(N)n2)c1 | 0 (inactive)
91 | COc1cccc(NC(=S)N/N=C2/CCCCc3ccccc32)c1 | 0.5 (inactive)
92 | Cc1ccccc1Nc1nc2nonc2nc1N1CCOCC1 | 0 (inactive)

Row | SMILES | manual score
93 | S=c1[nH]nc(-c2ccco2)n1/N=C/c1ccc(Br)s1 | 0 (inactive)
94 | COc1cccc(/C=N/n2c(=S)n(C)c3ccccc32)c1OC | 0 (inactive)
95 | CCc1ccc(/C=C/C(=O)C2C(=O)c3ccccc3C2=O)cc1 | 1 (active)
96 | CCn1c(NC(=O)Nc2cccc(C)c2C)cc2sccc21 | 0 (inactive)
97 | COC(=O)c1ccc(-n2c(C)cc(C(=O)CSc3ccc(NC(C)=O)cc3)c2C)cc1 | 1 (active)
98 | O=C(NC(=S)Nc1ccccc1Cl)c1csnn1 | 1 (active)
99 | S=C(NN=C(C1CC1)C1CC1)Nc1ccccc1 | 0 (inactive)
100 | CCCCSc1nc(N)c(NC(=O)c2ccco2)c(=O)[nH]1 | 0 (inactive)
101 | Cc1cs/c(=N\N=C\c2cccc([N+](=O)[O-])c2)n1Cc1ccco1 | 0 (inactive)
102 | CC(C)CC(=O)CN1C(=O)C2(OCCO2)c2ccccc21 | 0 (inactive)
103 | COc1ccc(C(=O)NC(=S)NCCO)cc1Br | 1 (active)
104 | Cc1ccc(-c2cn(-c3ccccc3)c(SCC(=O)NC3CCS(=O)(=O)C3)n2)cc1C (centres undefined) | 0 (inactive)
105 | COc1ccc2c(c1)C(C)=CC(C)(C)N2C(=O)CNCc1ccc2c(c1)OCO2 | -1 (active)
106 | CCSc1nnc(NC(=O)CC)s1 | 0 (inactive)
107 | CCOC(=O)c1c(NS(=O)(=O)c2ccc(Br)cc2)sc2c1CCC2 | 1 (active)
108 | O=P(CCCCCCCCCP(=O)(c1ccccc1)c1ccccc1)(c1ccccc1)c1ccccc1 | -1 (active)
109 | CC(C)=CCC(C)(C)CNC(=O)NC1CCCCC1 | 1 (active)
110 | CCOC(=O)CSc1nc2ccc(Nc3nc(N4CCOCC4)nc(N4CCOCC4)n3)cc2s1 | 0 (inactive)
111 | O=C(Nc1nc(-c2cc3ccccc3oc2=O)cs1)c1ccc(Br)o1 | 0 (inactive)
112 | O=c1c2cccnc2[nH]c(=S)n1CCCN1CCN(c2ccc(F)cc2)CC1 | 0 (inactive)
113 | CC1CCCC(NC(=O)Nc2cccs2)C1C (centres undefined) | 1 (active)
114 | COc1ccc(C(CCNCc2ccccc2F)c2ccc(F)cc2)cc1 (centres undefined) | -1 (active)
